Measurements taken from PubChem BioAssay.
The source made the active and inactive calls.

Key:
[1] = small molecules captured by biotinylated probe aFSTL3 – biochemical, small-molecule microarray, fluorescence 635/667, stem cell growth factor project, primary screen (AID 1064); conditions: higher = more signal;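 note: measures binding of the biotinylated anti-FSTL3 antibody to printed compounds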
[2] = binders from COS7 lysate, DM2A8 probe, primary screen, torsin A project, cell lysate, small-molecule microarray, fluorescence 635/667 (AID 1065); conditions: higher = more signal, COS7 lysate expressing mutant human TOR1A
[3] = small molecules captured by biotinylated probe aFGF2 – biochemical, small-molecule microarray, fluorescence 635/667, stem cell growth factor project, primary screen (AID 1067); conditions: higher = more signal;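 note: measures binding of biotinylated aFGF2 protein to printed compounds on slides; z-score merges feature fluorescence and signal-to-noise across triplicate slides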
[4] = small molecules captured by biotinylated probe aFGF10 – biochemical, small-molecule microarray, fluorescence 635/667, stem cell growth factor project, primary screen (AID 1071); conditions: higher = more signal;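 note: score merges 667 nm spot intensity and signal to noise from triplicate slides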
[5] = biological target: Neurogenic locus notch homolog protein 2 (Homo sapiens) (UniProt Q04721); assay: small molecules binding Notch2 protein – biochemical, small-molecule microarray, 635 nm fluorescence, stem cell growth factors, primary screen (AID 1073); conditions: higher = more signal
Chain of Neurogenic locus notch homolog protein 2 (Homo sapiens) (Q04721 whole entry, looked up, canonical isoform): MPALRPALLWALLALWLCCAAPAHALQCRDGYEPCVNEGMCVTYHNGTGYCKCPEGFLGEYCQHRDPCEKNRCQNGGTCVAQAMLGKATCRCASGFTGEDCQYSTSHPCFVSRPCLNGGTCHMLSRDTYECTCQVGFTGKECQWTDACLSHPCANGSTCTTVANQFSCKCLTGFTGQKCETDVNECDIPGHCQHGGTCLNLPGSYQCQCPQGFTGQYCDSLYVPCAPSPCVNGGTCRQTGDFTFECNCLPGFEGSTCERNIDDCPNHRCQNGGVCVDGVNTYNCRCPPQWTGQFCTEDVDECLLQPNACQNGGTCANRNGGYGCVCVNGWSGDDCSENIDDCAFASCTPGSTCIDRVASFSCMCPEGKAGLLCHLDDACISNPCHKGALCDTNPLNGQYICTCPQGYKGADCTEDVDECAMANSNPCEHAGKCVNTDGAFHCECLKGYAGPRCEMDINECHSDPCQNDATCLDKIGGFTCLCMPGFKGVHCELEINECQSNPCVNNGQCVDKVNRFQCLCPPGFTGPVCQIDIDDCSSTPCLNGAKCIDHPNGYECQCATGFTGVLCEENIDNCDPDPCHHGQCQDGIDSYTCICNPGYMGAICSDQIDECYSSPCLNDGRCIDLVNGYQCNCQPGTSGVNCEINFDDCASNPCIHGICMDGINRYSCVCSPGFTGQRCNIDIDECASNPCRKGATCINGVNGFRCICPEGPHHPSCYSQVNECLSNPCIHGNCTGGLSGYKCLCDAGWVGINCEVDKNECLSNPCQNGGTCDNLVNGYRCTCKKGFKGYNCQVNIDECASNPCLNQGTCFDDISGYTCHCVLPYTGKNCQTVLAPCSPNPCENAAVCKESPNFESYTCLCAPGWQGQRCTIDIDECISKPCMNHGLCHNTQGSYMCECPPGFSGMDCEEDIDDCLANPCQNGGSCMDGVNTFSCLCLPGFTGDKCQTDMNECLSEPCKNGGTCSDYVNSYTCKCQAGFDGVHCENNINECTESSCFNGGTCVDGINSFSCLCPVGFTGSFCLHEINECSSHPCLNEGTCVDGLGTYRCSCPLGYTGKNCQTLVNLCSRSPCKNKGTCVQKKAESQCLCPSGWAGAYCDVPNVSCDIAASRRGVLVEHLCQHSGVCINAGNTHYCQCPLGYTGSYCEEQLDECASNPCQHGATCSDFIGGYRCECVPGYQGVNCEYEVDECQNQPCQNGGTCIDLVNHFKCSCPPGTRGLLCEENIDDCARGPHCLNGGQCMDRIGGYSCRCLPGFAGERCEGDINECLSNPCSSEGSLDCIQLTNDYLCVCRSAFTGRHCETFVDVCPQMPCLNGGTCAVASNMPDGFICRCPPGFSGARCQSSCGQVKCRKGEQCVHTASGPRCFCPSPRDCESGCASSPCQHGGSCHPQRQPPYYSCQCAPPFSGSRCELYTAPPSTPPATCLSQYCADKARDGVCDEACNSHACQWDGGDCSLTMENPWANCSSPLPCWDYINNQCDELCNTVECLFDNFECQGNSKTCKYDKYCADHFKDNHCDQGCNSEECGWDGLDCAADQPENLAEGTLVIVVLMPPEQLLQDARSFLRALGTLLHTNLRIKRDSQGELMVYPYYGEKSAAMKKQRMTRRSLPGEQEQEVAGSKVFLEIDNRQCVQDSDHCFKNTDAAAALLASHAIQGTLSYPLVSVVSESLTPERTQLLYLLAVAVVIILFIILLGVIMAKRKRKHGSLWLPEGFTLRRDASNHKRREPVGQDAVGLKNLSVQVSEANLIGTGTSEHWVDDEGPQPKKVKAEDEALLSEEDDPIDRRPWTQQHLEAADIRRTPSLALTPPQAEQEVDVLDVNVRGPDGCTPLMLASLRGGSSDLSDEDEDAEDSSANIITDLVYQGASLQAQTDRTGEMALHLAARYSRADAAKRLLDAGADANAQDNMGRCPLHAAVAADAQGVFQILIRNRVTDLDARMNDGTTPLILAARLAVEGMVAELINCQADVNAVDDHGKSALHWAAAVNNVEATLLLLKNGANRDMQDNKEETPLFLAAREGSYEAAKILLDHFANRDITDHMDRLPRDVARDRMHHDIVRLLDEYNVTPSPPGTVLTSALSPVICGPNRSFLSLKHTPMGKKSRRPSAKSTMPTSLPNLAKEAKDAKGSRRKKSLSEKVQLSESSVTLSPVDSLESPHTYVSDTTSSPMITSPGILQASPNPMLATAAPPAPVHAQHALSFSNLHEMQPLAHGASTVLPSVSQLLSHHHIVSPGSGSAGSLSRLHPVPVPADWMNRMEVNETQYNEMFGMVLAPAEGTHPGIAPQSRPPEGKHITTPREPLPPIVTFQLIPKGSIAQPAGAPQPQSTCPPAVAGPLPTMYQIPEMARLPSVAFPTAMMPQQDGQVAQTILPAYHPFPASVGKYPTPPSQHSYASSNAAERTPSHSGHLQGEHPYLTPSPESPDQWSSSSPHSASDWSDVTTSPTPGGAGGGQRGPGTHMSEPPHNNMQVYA

[6] = biological target: Pro-neuregulin-1, membrane-bound isoform (Homo sapiens) (UniProt Q02297); assay: small molecules binding neuregulin-1 protein – biochemical, small-molecule microarray, fluorescence 635/667, psychiatric disease protein project, primary screen (AID 1075); conditions: NRG1 binding, 635 nm fluorescence, higher = more signal;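 note: score combines 667 nm spot fluorescence with signal to noise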
Chain of Pro-neuregulin-1, membrane-bound isoform (Homo sapiens) (Q02297 whole entry, looked up, the tested form may be a part, canonical isoform): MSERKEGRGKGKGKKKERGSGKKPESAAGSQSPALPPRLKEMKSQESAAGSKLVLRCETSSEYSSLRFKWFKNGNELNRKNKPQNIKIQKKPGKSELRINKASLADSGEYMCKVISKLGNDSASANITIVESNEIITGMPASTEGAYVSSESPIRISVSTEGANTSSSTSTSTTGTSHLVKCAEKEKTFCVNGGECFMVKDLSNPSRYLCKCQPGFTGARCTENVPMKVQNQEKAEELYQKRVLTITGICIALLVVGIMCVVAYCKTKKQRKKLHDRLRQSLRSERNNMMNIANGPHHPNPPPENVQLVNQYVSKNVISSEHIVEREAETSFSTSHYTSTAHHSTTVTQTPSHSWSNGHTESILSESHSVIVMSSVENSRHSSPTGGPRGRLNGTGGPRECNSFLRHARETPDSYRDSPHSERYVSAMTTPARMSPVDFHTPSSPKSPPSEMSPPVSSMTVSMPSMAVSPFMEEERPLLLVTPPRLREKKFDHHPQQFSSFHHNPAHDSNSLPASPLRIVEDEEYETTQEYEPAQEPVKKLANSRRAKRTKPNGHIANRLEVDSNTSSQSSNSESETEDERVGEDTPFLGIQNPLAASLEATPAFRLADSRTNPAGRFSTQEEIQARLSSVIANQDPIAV

[7] = tested on: Neuregulin-1 EGF-like domain; assay: small molecules binding NRG1 EGF domain – biochemical, small-molecule microarray, 635 nm fluorescence, primary screen (AID 1081); conditions: higher = more signal;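 note: binding of the protein to compounds printed on small-molecule microarray slides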
[8] = FRG1 expression reporter modulators in myotubes – cell-based, C2C12 myotubes, firefly/Renilla luciferase, luminescence, FRG1 inhibition for FSHD, primary screen (AID 1084); conditions: FRG1 promoter luciferase, higher = more signal, called active from +8 up or from −8 down
[9] = small molecules captured by biotinylated probe aFST – biochemical, small-molecule microarray, fluorescence 635/667, stem cell growth factor project, primary screen (AID 1086); conditions: higher = more signal;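 note: score merges 667 nm fluorescence with signal-to-noise of each printed compound spot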
[10] = binders of probe aHhip on microarray, primary screen, stem cell growth factor project, biochemical, small-molecule microarray, fluorescence 635/667 (AID 1087); conditions: higher = more signal;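 note: score merges spot fluorescence at 667nm with spot signal to noise ratio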

Row | Structure (SMILES) | composite z-score [1] | composite z-score [2] | composite z-score [3] | composite z-score [4] | composite z-score [5] | composite z-score [6] | composite z-score [7] | z-score [8] | composite z-score [9] | composite z-score [10]
1 | CC(C)=CCCC(C)=CCON=C1C[C@@H](O)[C@@H](O)[C@@H]2[C@@H]3C(=O)N(Cc4ccc5c(c4)OCO5)C(=O)[C@@H]3CC[C@H]12 | -0.386 | -0.203 | -0.0687 | 0.584 | 1.18 | 0.78 | 0.615 | 0.34 (inactive) | 0.416 | -0.272
2 | Cc1cc(C)c(-c2cc([C@H](C)ON=C[C@@H](C)[C@H](OCc3ccccc3)C(C)C)on2)c(C)c1 | -0.355 | 0.298 | -0.0901 | 0.0823 | -0.637 | -0.529 | -1.22 | 0.239 (inactive) | -0.342 | 0.0505
3 | COc1ccc(COC(=O)NN=C2C[C@@H](O)[C@@H](O)[C@@H]3[C@@H]4C(=O)N(C[C@@H]5CCCO5)C(=O)[C@@H]4CC[C@H]23)cc1 | 0.467 | 0.326 | -0.076 | -0.302 | -0.467 | -0.234 | -0.563 | -0.249 (inactive) | 0.162 | 0.0106
4 | COc1ccc(O[C@H]2C=C[C@@H](c3ccccc3)O[C@@H]2CON=C2c3cc(OC)ccc3O[C@H](c3cccc(OC)c3)[C@H]2O)cc1 | -0.661 | 0.354 | -0.201 | -0.054 | 1.38 | -0.139 | 0.463 | 1.82 (inactive) | 0.34 | -0.226
5 | CCOC(=O)[C@H](CC(C)C)NC(=O)CCC1CC(OC(=O)NCc2ccc3c(c2)OCO3)CC2(CCCC(COC(=O)NCc3ccccc3)O2)O1 (stereo not given in full) | -0.542 | 0.01 | -0.0667 | 0.536 | 0.375 | 0.929 | 1.12 | 1.61 (inactive) | 0.986 | -0.0994
6 | COC(=O)[C@H](C)NC(=O)CCC1CC(OC(=O)NCc2cccc3ccccc23)CC2(CCCC(COC(=O)NCCc3ccccc3OC)O2)O1 (stereo not given in full) | -0.629 | 0.0902 | -0.076 | 0.612 | 1.24 | 1.15 | 1.21 | 2.21 (inactive) | 0.573 | 0.24
7 | CCO[C@H](c1cc(OC)cc([N+](=O)[O-])c1OC)[C@H](C)[C@@H](OC)[C@H](C)C=CCC(=O)OC | 0.0456 | 0.32 | -0.0241 | -0.105 | 0.174 | 0.339 | 0.66 | -0.0602 (inactive) | 0.414 | -0.317
8 | CC#CCOCCC=C1c2ccccc2[C@@H](OC)[C@@H]1C | -0.35 | 0.575 | -0.143 | 0.452 | 0.105 | -0.361 | 0.244 | 0.181 (inactive) | 0.359 | 0.154
9 | CCOC(=O)CCN1C(=O)[C@H]2[C@H]3[C@H](O)[C@H](O)CC(=NNC(=O)OCC)[C@H]3CC[C@H]2C1=O | -0.264 | 0.345 | -0.162 | -0.188 | -0.752 | 0.189 | 0.54 | 0.115 (inactive) | 0.0166 | -0.0237
10 | CC(C)C(=O)N[C@H]1CCCN1C(=O)C=Cc1ccccc1 | -0.174 | 0.253 | -0.0212 | 0.803 | 0.74 | -0.219 | 0.72 | -0.302 (inactive) | 0.214 | -0.0319
11 | CCOC(=O)[C@H](CC(C)C)NC(=O)CCC1CC(OC(=O)NCc2ccc3c(c2)OCO3)CC2(CCCC(COC(=O)NCCOc3ccccc3)O2)O1 (stereo not given in full) | -0.538 | 0.143 | -0.11 | 0.652 | 1.36 | 0.843 | 0.943 | 0.929 (inactive) | 0.0762 | 0.276
12 | O=C1C[C@@H](O)[C@@H](O)[C@@H]2[C@@H]3C(=O)N(c4ccc(F)cc4F)C(=O)[C@@H]3CC[C@H]12 | -0.517 | 0.248 | -0.1 | 0.648 | 0.601 | 0.0794 | 0.354 | -0.536 (inactive) | 0.201 | 0.0373
13 | O=C1CCCC=C1C(O)c1ccc([N+](=O)[O-])cc1 (stereo not given) | -0.396 | 0.267 | -0.187 | 0.535 | 0.254 | -0.832 | -0.0876 | 0.925 (inactive) | -0.315 | -0.355
14 | COc1ccc(O[C@H]2C=C[C@@H](c3ccccc3)O[C@@H]2COC(=O)CCC(C)=NOC[C@@H](O)COCc2ccco2)cc1 | 0.776 | -1.81 | -0.411 | -1.98 | -2.67 | -1.28 | -0.649 | 0.838 (inactive) | -2.3 | -0.115
15 | COc1ccc(O[C@H]2C=C[C@@H](c3ccccc3)O[C@@H]2COC(=O)NCc2cccc3ccccc23)cc1 | -0.0348 | -0.0761 | -0.107 | 0.0599 | -0.096 | -0.027 | 0.0452 | -0.97 (inactive) | -0.116 | -0.294
16 | CC(CCN1CCCc2nc(C)c(C)cc21)=NOC[C@@H](O)COCc1ccco1 | 2.02 | 3.09 | 0.529 | 0.0131 | 0.164 | -0.0146 | 0.919 | 1.05 (inactive) | 2.79 | 3.19
17 | COCCNC(=O)OCC1CCCC2(CC(OC(=O)NCc3cccc4ccccc34)CC(CCC(=O)N[C@@H](C)C(=O)OC)O2)O1 (stereo not given in full) | -0.486 | 0.0192 | -0.0692 | 0.662 | 0.668 | 0.737 | 1.03 | -1.43 (inactive) | 0.311 | -0.0994
18 | CCOC(=O)[C@H](Cc1ccccc1)NC(=O)CCC1CC(OC(=O)NCCc2ccc(F)cc2)CC2(CCCC(COC(=O)NCCC(C)C)O2)O1 (stereo not given in full) | -0.397 | 0.813 | -0.0296 | -0.409 | 1.28 | 0.539 | 1.02 | -0.214 (inactive) | 0.296 | -0.201
19 | C=CC[C@@H]1C=C[C@H](ON=C(C)CCN2CCCc3nc(C)c(C)cc32)[C@@H](CO)O1 | 0.886 | 1.26 | 0.208 | 0.435 | 0.945 | -0.387 | 0.83 | 1.67 (inactive) | 1.48 | 1.31
